The results in this text go back to the supplement of paper PMC6555819.

The test system of one experiment is PPARg DBDmut IVT, anti-PPARg (DBD mutation: PPARg1 K132A/R137A, NR concentration 270 nM). In words: PBM binding z-score (relative to random genomic background probes); higher = stronger binding; sequences stand for … in GC…GCGATTGACAGCGTAGAATGAAGG
The method, boiled down:
(§1)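 Probes were double-stranded and carried 34-nt variable regions with direct-repeat seeds, single-nucleotide variants, half-site ablations and random human genomic background sequences, printed on custom Agilent 4×180K protein-binding microarrays. Arrays were incubated 1 h with ligand-free nuclear receptor dimers in PBS pH 7.4, 2% milk, 0.02% Triton X-100, 1 mM DTT, 0.2 mg/mL BSA and 0.4 mg/ml salmon testes DNA. Antibodies against each partner (one per run) detected binding, and scanned fluorescence was regression-normalized. Binding z-scores use the random background probes as reference.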
CCTCCTAGGTCATGGTCAGCTAATCTACAGTATG had a PBM binding z-score of 0.0352.
In the case of CCAGACAGGTGAAAGGTAACACAGTCTGGTACGC, the PBM binding z-score is -0.499.
AGAACGAGGGCAATGAGTTGATAGCGCGGGTGGC showed a PBM binding z-score of -0.898.
ATATGTAGGTTATCGGGTCAATCAGTTTGCGCAT: the PBM binding z-score was 2.14.
For the sequence ACAGACAGATGAGTGAAGGTAACTCAGCTGGACG, the PBM binding z-score is 0.138.
The same measure, in the same setting: as for GCAGACAGGTGAAAAGCAGGTAACTCAGGGTGGC, the figure is -1.28; as for TCGAGTAGGTTACCAAGGGGGCATTCAGCTTTCT, 5.1.
Still for that read-out and setting: the result for GCGACTGGGGCAAAGCAGGTTACCAAAAGGTTGG reads -0.695; that for ATATGTAGGTTACATCCAGGTCATTCAGGCTATG, 2.95.
Still for that read-out and setting: as for CCTACTGGGCCAAATGTCATTGATTCCAATGCTC, the figure is 0.471; as for ACTGTTAGTTGACTTAGGGCAACCGATACGACGC, 0.844.
On to ATCTAAAGGTCGAGGTGAGTATAGAGAAAGGGAA, for which the PBM binding z-score amounted to 1.16.
Sequence CCTAGTTGGTCAAGGGCACACACGCTATAGGTAC gave a PBM binding z-score of 0.0269.
On to TCTTGTAGATCAACAGGAGGCTAAGAAAGATCGA, for which the PBM binding z-score was 0.151.
TCATATAGGTAAACAGGTGAAAATCCGTAAGTTA gave a PBM binding z-score of 0.925.
For CGTCCAAGGTCTATGCTAGGTCAGTGAAAGCATT, the PBM binding z-score is -0.699.
With CGTCCAAGGTCAAGGTCAGTGGAAGAGACTCGAA, the PBM binding z-score is -0.109.
Turning to AGAATGAGGTTATTAAGTTCAGGGAATTGCGGTC, the PBM binding z-score worked out at 0.465.
The sequence CCTTACGGGTCACTCCAGGTAATAGCATCGGAGT came in with a PBM binding z-score of 0.618.
The sequence ATCGAAAGGACGACGAGGTGAGTATACACCGTTT gave a PBM binding z-score of 0.683.
Regarding CGTCCAAGGTCATAGGAGGTCAGTGAAGACAGAT, the PBM binding z-score was -0.116.
On the same count and under the same terms, as for GATACAGGGTCAAGGCCAGAGAACGCGTATTGAT, the figure is -0.524; as for TCTATTAGTTGAAAGGCAACCGACGAGTCCGTTT, -0.131; as for CCGACTGGGGCAAAGGTTACCATCCTCAGTACGA, -0.948.
The same measure, in the same setting: as for TCTTGTAGATCAAGCAGGATAAGAAAGCCTGAGT, the figure is 0.533.
Still for that read-out and setting: the result for AGACCGAGGGCACGCTGAGTTGATAGCAGAGTAG reads -1.3.
TCTAGTTGGTCACCGAGGTCACACACGACGGGTA: the PBM binding z-score turned out to be 2.33.
The sequence CGTGCAAGGTCAGCAGGTCAGTGAAAGCGACGTG registered a PBM binding z-score of 0.527.
For the sequence CCTCGCAGGACAACAGGAGGTCAGAGCTGCCAGA, the PBM binding z-score is -0.93.
As to ATCTCTAGATAAAAGTTCAGTGAATCCCGAGGAT, the PBM binding z-score was 0.904.
As for CCTAGCAGGCCAGGGTCAATCAAGCATTTCGCTT, the PBM binding z-score was -2.02.
Take TCTTGTACATCAAAGGTTAAGAAAGCCGAAGCCT: the PBM binding z-score is 0.483.
On the same count and under the same terms, as for ACTATTAGTTGAGACGAGGGCAACCGTTAGGTTG, the figure is 0.173.
Same read-out and setting: as for AGAATGAGGTTATTAAGATCAGGCAATTGCGGTC, the figure is 0.448; as for GCATATAGATAATACAAGGTGAAAGTCCGATTGT, 0.755; as for GCTTGTAGATCAAGGTTAGGAAAGACTAAGCTAA, 0.0428.
AGAATGATGTTATTAAGATCAGGGAATTGCGGTC came in with a PBM binding z-score of 0.441.
For CCGACTGGGGCAAAGGTTACCATTCTCAGTACGA, the PBM binding z-score came to 0.351.
For the sequence ATATGTAGGTTATCGGGTCATTTAGTTTGCGCAT, the PBM binding z-score was found to be 1.71.
As to TCATATAGGTAAATGCTAGGTTAAAGTCCGATCT, the PBM binding z-score was 1.02.

For a further experiment, the system named is PPARg homodimer (NR concentration 180 nM). The description is as above. The procedure, abridged: as §1
CCTCCTAGGTCATGGTCAGCTAATCTACAGTATG displayed a PBM binding z-score of 1.57.
Regarding CCAGACAGGTGAAAGGTAACACAGTCTGGTACGC, the PBM binding z-score came to 0.837.
In turn, AGAACGAGGGCAATGAGTTGATAGCGCGGGTGGC returned a PBM binding z-score of -0.335.
Regarding ATATGTAGGTTATCGGGTCAATCAGTTTGCGCAT, the PBM binding z-score is 2.33.
For ACAGACAGATGAGTGAAGGTAACTCAGCTGGACG, the PBM binding z-score was found to be 0.692.
GCAGACAGGTGAAAAGCAGGTAACTCAGGGTGGC: the PBM binding z-score was -0.799.
Take TCGAGTAGGTTACCAAGGGGGCATTCAGCTTTCT: the PBM binding z-score came to 1.17.
Same read-out and setting: the result for GCGACTGGGGCAAAGCAGGTTACCAAAAGGTTGG reads -0.131; that for ATATGTAGGTTACATCCAGGTCATTCAGGCTATG, 2.59.
The same measure, in the same setting: as for CCTACTGGGCCAAATGTCATTGATTCCAATGCTC, the figure is 0.28; as for ACTGTTAGTTGACTTAGGGCAACCGATACGACGC, 0.977.
As to ATCTAAAGGTCGAGGTGAGTATAGAGAAAGGGAA, the PBM binding z-score is 2.16.
Sequence CCTAGTTGGTCAAGGGCACACACGCTATAGGTAC gave a PBM binding z-score of 1.15.
In turn, TCTTGTAGATCAACAGGAGGCTAAGAAAGATCGA showed a PBM binding z-score of -1.21.
TCATATAGGTAAACAGGTGAAAATCCGTAAGTTA came in with a PBM binding z-score of 1.28.
CGTCCAAGGTCTATGCTAGGTCAGTGAAAGCATT gave a PBM binding z-score of 0.128.
In the case of CGTCCAAGGTCAAGGTCAGTGGAAGAGACTCGAA, the PBM binding z-score is 3.84.
AGAATGAGGTTATTAAGTTCAGGGAATTGCGGTC: the PBM binding z-score came out at 1.36.
Still for that read-out and setting: the result for CCTTACGGGTCACTCCAGGTAATAGCATCGGAGT reads 2.25; that for ATCGAAAGGACGACGAGGTGAGTATACACCGTTT, -0.198.
On the same count and under the same terms, as for CGTCCAAGGTCATAGGAGGTCAGTGAAGACAGAT, the figure is 3.31.
Still for that read-out and setting: the result for GATACAGGGTCAAGGCCAGAGAACGCGTATTGAT reads 2.6; that for TCTATTAGTTGAAAGGCAACCGACGAGTCCGTTT, 1.05; that for CCGACTGGGGCAAAGGTTACCATCCTCAGTACGA, 1.17.
TCTTGTAGATCAAGCAGGATAAGAAAGCCTGAGT: the PBM binding z-score came out at 0.027.
For the sequence AGACCGAGGGCACGCTGAGTTGATAGCAGAGTAG, the PBM binding z-score worked out at 0.2.
With TCTAGTTGGTCACCGAGGTCACACACGACGGGTA, the PBM binding z-score was 3.73.
On to CGTGCAAGGTCAGCAGGTCAGTGAAAGCGACGTG, for which the PBM binding z-score is 2.62.
CCTCGCAGGACAACAGGAGGTCAGAGCTGCCAGA displayed a PBM binding z-score of 1.52.
The sequence ATCTCTAGATAAAAGTTCAGTGAATCCCGAGGAT displayed a PBM binding z-score of 1.13.
Same read-out and setting: the result for CCTAGCAGGCCAGGGTCAATCAAGCATTTCGCTT reads 1.08; that for TCTTGTACATCAAAGGTTAAGAAAGCCGAAGCCT, 1.01.
ACTATTAGTTGAGACGAGGGCAACCGTTAGGTTG: the PBM binding z-score came out at 0.552.
With AGAATGAGGTTATTAAGATCAGGCAATTGCGGTC, the PBM binding z-score was 0.366.
As to GCATATAGATAATACAAGGTGAAAGTCCGATTGT, the PBM binding z-score is 0.731.
Same read-out and setting: the result for GCTTGTAGATCAAGGTTAGGAAAGACTAAGCTAA reads -0.189; that for AGAATGATGTTATTAAGATCAGGGAATTGCGGTC, 0.197.
CCGACTGGGGCAAAGGTTACCATTCTCAGTACGA gave a PBM binding z-score of 3.82.
ATATGTAGGTTATCGGGTCATTTAGTTTGCGCAT returned a PBM binding z-score of 3.3.
Consider TCATATAGGTAAATGCTAGGTTAAAGTCCGATCT, for which the PBM binding z-score amounted to 1.14.
